Residue numbers refer to the chain shown, from its start.
What was measured:
Test in all cases: PBM; 200 nM protein, PBS
Details in all cases: dsDNA, one strand shown
[1] = molecular target: CRX (Homo sapiens, UniProt O43186 26-111)
[2] = molecular target: T1, SIX6 (Homo sapiens, UniProt O95475 114-200, L167I)
T1 sequence: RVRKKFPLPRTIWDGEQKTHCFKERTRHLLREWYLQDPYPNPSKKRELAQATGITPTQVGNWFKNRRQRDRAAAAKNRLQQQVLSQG

[3] = molecular target: T2, SIX6 (Homo sapiens, UniProt O95475 114-200, L143V)
T2 sequence: T1 sequence with L30V, I54L

[4] = molecular target: T3, SIX6 (Homo sapiens, UniProt O95475 114-200, H141N)
T3 sequence: T1 sequence with H28N, I54L

[5] = molecular target: T4, SIX6 (Homo sapiens, UniProt O95475 114-200, T165P)
T4 sequence: T1 sequence with T52P, I54L

[6] = molecular target: T5, SIX6 (Homo sapiens, UniProt O95475 114-200, L167M)
T5 sequence: T1 sequence with I54M

[7] = molecular target: T6, SIX6 (Homo sapiens, UniProt O95475 114-200, L143M)
T6 sequence: T1 sequence with L30M, I54L

[8] = molecular target: T7, SIX6 (Homo sapiens, UniProt O95475 114-200, L143I)
T7 sequence: T1 sequence with L30I, I54L

[9] = molecular target: T8, SIX6 (Homo sapiens, UniProt O95475 114-200, T165G)
T8 sequence: T1 sequence with T52G, I54L

[10] = molecular target: T9, SIX6 (Homo sapiens, UniProt O95475 114-200, T139Q)
T9 sequence: T1 sequence with T26Q, I54L

[11] = molecular target: CRX (Homo sapiens, UniProt O43186 26-111, E42D)
Chain of CRX (Homo sapiens, UniProt O43186 26-111, E42D) (O43186 26-111 E42D): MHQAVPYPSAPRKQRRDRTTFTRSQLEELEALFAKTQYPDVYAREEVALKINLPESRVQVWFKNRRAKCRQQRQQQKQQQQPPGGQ

[12] = molecular target: T10, SIX6 (Homo sapiens, UniProt O95475 114-200, T165A)
T10 sequence: T1 sequence with T52A, I54L

[13] = molecular target: T11, SIX6 (Homo sapiens, UniProt O95475 114-200, L167V)
T11 sequence: T1 sequence with I54V

[14] = molecular target: T12, SIX6 (Homo sapiens, UniProt O95475 114-200)
T12 sequence: T1 sequence with I54L

[15] = molecular target: T13, SIX6 (Homo sapiens, UniProt O95475 114-200, T165I)
T13 sequence: T1 sequence with T52I, I54L

[16] = molecular target: CRX (Homo sapiens, UniProt O43186 26-111, R41L)
Chain of CRX (Homo sapiens, UniProt O43186 26-111, R41L) (O43186 26-111 R41L): as the sequence (O43186 26-111 E42D) above, with R16L, D17E counted along it

[17] = molecular target: T14, VENTX (Homo sapiens, UniProt O95231 78-163, R121Q)
T14 sequence: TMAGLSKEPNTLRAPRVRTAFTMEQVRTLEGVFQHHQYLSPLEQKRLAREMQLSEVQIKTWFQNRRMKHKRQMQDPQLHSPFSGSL

[18] = molecular target: T15, VENTX (Homo sapiens, UniProt O95231 78-163)
T15 sequence: T14 sequence with Q44R

[19] = molecular target: T16, VENTX (Homo sapiens, UniProt O95231 78-163, Y115F)
T16 sequence: T14 sequence with Y38F, Q44R

[20] = molecular target: HOXB9 (Homo sapiens, UniProt P17482 171-250)
Chain of HOXB9 (Homo sapiens, UniProt P17482 171-250) (P17482 171-250): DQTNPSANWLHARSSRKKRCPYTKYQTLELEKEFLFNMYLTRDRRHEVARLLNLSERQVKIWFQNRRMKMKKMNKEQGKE

[21] = molecular target: PITX2 (Homo sapiens, UniProt Q99697 72-157)
[22] = molecular target: HOXB9 (Homo sapiens, UniProt P17482 171-250, R186Q)
Chain of HOXB9 (Homo sapiens, UniProt P17482 171-250, R186Q) (P17482 171-250 R186Q): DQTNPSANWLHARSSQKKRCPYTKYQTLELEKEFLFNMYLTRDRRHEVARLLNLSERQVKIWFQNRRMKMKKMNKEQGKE

[23] = molecular target: ALX4 (Homo sapiens, UniProt Q9H161 200-286)
Chain of ALX4 (Homo sapiens, UniProt Q9H161 200-286) (Q9H161 200-286): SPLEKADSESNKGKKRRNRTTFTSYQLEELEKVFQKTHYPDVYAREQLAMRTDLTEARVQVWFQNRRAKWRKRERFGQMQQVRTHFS

[24] = molecular target: T17, PAX4 (Homo sapiens, UniProt O43316 9-242, R200K)
T17 sequence: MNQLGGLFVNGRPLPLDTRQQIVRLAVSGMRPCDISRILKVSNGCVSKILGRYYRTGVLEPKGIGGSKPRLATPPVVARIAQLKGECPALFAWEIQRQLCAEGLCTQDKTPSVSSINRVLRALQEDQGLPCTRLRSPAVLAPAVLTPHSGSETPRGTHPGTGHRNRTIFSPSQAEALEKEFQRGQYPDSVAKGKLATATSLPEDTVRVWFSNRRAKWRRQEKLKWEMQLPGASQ

[25] = molecular target: T18, PAX4 (Homo sapiens, UniProt O43316 9-242)
T18 sequence: T17 sequence with K192R

[26] = molecular target: ALX4 (Homo sapiens, UniProt Q9H161 200-286, Q225E)
Chain of ALX4 (Homo sapiens, UniProt Q9H161 200-286, Q225E) (Q9H161 200-286 Q225E): as the sequence (Q9H161 200-286) above, with Q26E counted along it

[27] = molecular target: HOXA2 (Homo sapiens, UniProt O43364 129-215, R185T)
Chain of HOXA2 (Homo sapiens, UniProt O43364 129-215, R185T) (O43364 129-215 R185T): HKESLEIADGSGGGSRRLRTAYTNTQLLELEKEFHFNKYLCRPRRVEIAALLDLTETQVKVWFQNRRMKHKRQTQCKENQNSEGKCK

[28] = molecular target: ALX3 (Homo sapiens, UniProt O95076 139-225, N203Q)
Chain of ALX3 (Homo sapiens, UniProt O95076 139-225, N203Q) (O95076 139-225 N203Q): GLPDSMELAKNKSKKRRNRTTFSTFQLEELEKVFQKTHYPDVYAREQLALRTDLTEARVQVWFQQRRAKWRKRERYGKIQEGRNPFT

[29] = molecular target: T19, PAX4 (Homo sapiens, UniProt O43316 9-242, R200Q)
T19 sequence: T17 sequence with K192Q

[30] = molecular target: HOXA2 (Homo sapiens, UniProt O43364 129-215, R185K)
Chain of HOXA2 (Homo sapiens, UniProt O43364 129-215, R185K) (O43364 129-215 R185K): as the sequence (O43364 129-215 R185T) above, with T57K counted along it

[31] = molecular target: T20, PAX4 (Homo sapiens, UniProt O43316 9-242, F177V)
T20 sequence: T17 sequence with F169V, K192R

[32] = molecular target: ALX3 (Homo sapiens, UniProt O95076 139-225)
Chain of ALX3 (Homo sapiens, UniProt O95076 139-225) (O95076 139-225): as the sequence (O95076 139-225 N203Q) above, with Q65N counted along it

[33] = molecular target: T21, PAX4 (Homo sapiens, UniProt O43316 9-242, F177Y)
T21 sequence: T17 sequence with F169Y, K192R

[34] = molecular target: ALX3 (Homo sapiens, UniProt O95076 139-225, L168Q)
Chain of ALX3 (Homo sapiens, UniProt O95076 139-225, L168Q) (O95076 139-225 L168Q): as the sequence (O95076 139-225 N203Q) above, with L30Q, Q65N counted along it

[35] = molecular target: ALX3 (Homo sapiens, UniProt O95076 139-225, L168V)
Chain of ALX3 (Homo sapiens, UniProt O95076 139-225, L168V) (O95076 139-225 L168V): as the sequence (O95076 139-225 N203Q) above, with L30V, Q65N counted along it

[36] = molecular target: T22, PAX4 (Homo sapiens, UniProt O43316 9-242, R227W)
T22 sequence: T17 sequence with K192R, R219W

[37] = molecular target: HOXA2 (Homo sapiens, UniProt O43364 129-215, Y150S)
Chain of HOXA2 (Homo sapiens, UniProt O43364 129-215, Y150S) (O43364 129-215 Y150S): as the sequence (O43364 129-215 R185T) above, with Y22S, T57R counted along it

[38] = molecular target: ALX3 (Homo sapiens, UniProt O95076 139-225, N203S)
Chain of ALX3 (Homo sapiens, UniProt O95076 139-225, N203S) (O95076 139-225 N203S): as the sequence (O95076 139-225 N203Q) above, with Q65S counted along it

[39] = molecular target: HOXA2 (Homo sapiens, UniProt O43364 129-215)
Chain of HOXA2 (Homo sapiens, UniProt O43364 129-215) (O43364 129-215): as the sequence (O43364 129-215 R185T) above, with T57R counted along it

Chain of CRX (Homo sapiens, UniProt O43186 26-111) (O43186 26-111): as the sequence (O43186 26-111 E42D) above, with D17E counted along it

Sequence: ACGCAACG
- binding signal [1]: 8.38 upbm affinity estimate (log intensity, higher = more binding, comparable within an allelic series)
- binding signal [2]: 9.07 upbm affinity estimate (log intensity, higher = more binding, comparable within an allelic series)
- binding signal [3]: 9.09 upbm affinity estimate (log intensity, higher = more binding, comparable within an allelic series)
- binding signal [4]: 9.09 upbm affinity estimate (log intensity, higher = more binding, comparable within an allelic series)
- binding signal [5]: 9.22 upbm affinity estimate (log intensity, higher = more binding, comparable within an allelic series)
- binding signal [6]: 9.12 upbm affinity estimate (log intensity, higher = more binding, comparable within an allelic series)
- binding signal [7]: 9.21 upbm affinity estimate (log intensity, higher = more binding, comparable within an allelic series)
- binding signal [8]: 9.08 upbm affinity estimate (log intensity, higher = more binding, comparable within an allelic series)
- binding signal [9]: 9.2 upbm affinity estimate (log intensity, higher = more binding, comparable within an allelic series)
- binding signal [10]: 9.17 upbm affinity estimate (log intensity, higher = more binding, comparable within an allelic series)
- binding signal [11]: 8.41 upbm affinity estimate (log intensity, higher = more binding, comparable within an allelic series)
- binding signal [12]: 9.14 upbm affinity estimate (log intensity, higher = more binding, comparable within an allelic series)
- binding signal [13]: 9.19 upbm affinity estimate (log intensity, higher = more binding, comparable within an allelic series)
- binding signal [14]: 9.12 upbm affinity estimate (log intensity, higher = more binding, comparable within an allelic series)
- binding signal [15]: 9.12 upbm affinity estimate (log intensity, higher = more binding, comparable within an allelic series)
- binding signal [16]: 8.43 upbm affinity estimate (log intensity, higher = more binding, comparable within an allelic series)

Sequence: GGATTACA
- binding signal [1]: 13.1 upbm affinity estimate (log intensity, higher = more binding, comparable within an allelic series)
- binding signal [17]: 9.08 upbm affinity estimate (log intensity, higher = more binding, comparable within an allelic series)
- binding signal [18]: 9.3 upbm affinity estimate (log intensity, higher = more binding, comparable within an allelic series)
- binding signal [19]: 9.18 upbm affinity estimate (log intensity, higher = more binding, comparable within an allelic series)
- binding signal [20]: 9.44 upbm affinity estimate (log intensity, higher = more binding, comparable within an allelic series)
- binding signal [11]: 13 upbm affinity estimate (log intensity, higher = more binding, comparable within an allelic series)
- binding signal [21]: 12.8 upbm affinity estimate (log intensity, higher = more binding, comparable within an allelic series)
- binding signal [22]: 9.52 upbm affinity estimate (log intensity, higher = more binding, comparable within an allelic series)
- binding signal [16]: 13 upbm affinity estimate (log intensity, higher = more binding, comparable within an allelic series)

Sequence: GCAGCTGC
- binding signal [1]: 8.45 upbm affinity estimate (log intensity, higher = more binding, comparable within an allelic series)
- binding signal [2]: 9.09 upbm affinity estimate (log intensity, higher = more binding, comparable within an allelic series)
- binding signal [3]: 9.05 upbm affinity estimate (log intensity, higher = more binding, comparable within an allelic series)
- binding signal [23]: 7.95 upbm affinity estimate (log intensity, higher = more binding, comparable within an allelic series)
- binding signal [24]: 8.99 upbm affinity estimate (log intensity, higher = more binding, comparable within an allelic series)
- binding signal [4]: 9.04 upbm affinity estimate (log intensity, higher = more binding, comparable within an allelic series)
- binding signal [5]: 9.02 upbm affinity estimate (log intensity, higher = more binding, comparable within an allelic series)
- binding signal [25]: 9.1 upbm affinity estimate (log intensity, higher = more binding, comparable within an allelic series)
- binding signal [6]: 9.06 upbm affinity estimate (log intensity, higher = more binding, comparable within an allelic series)
- binding signal [7]: 9.14 upbm affinity estimate (log intensity, higher = more binding, comparable within an allelic series)
- binding signal [8]: 9.05 upbm affinity estimate (log intensity, higher = more binding, comparable within an allelic series)
- binding signal [26]: 8.23 upbm affinity estimate (log intensity, higher = more binding, comparable within an allelic series)
- binding signal [9]: 9.04 upbm affinity estimate (log intensity, higher = more binding, comparable within an allelic series)
- binding signal [27]: 7.31 upbm affinity estimate (log intensity, higher = more binding, comparable within an allelic series)
- binding signal [10]: 9.1 upbm affinity estimate (log intensity, higher = more binding, comparable within an allelic series)
- binding signal [11]: 8.55 upbm affinity estimate (log intensity, higher = more binding, comparable within an allelic series)
- binding signal [28]: 7.82 upbm affinity estimate (log intensity, higher = more binding, comparable within an allelic series)
- binding signal [12]: 9.05 upbm affinity estimate (log intensity, higher = more binding, comparable within an allelic series)
- binding signal [29]: 9.09 upbm affinity estimate (log intensity, higher = more binding, comparable within an allelic series)
- binding signal [30]: 10.3 upbm affinity estimate (log intensity, higher = more binding, comparable within an allelic series)
- binding signal [31]: 9.27 upbm affinity estimate (log intensity, higher = more binding, comparable within an allelic series)
- binding signal [13]: 9.06 upbm affinity estimate (log intensity, higher = more binding, comparable within an allelic series)
- binding signal [32]: 7.63 upbm affinity estimate (log intensity, higher = more binding, comparable within an allelic series)
- binding signal [33]: 9.13 upbm affinity estimate (log intensity, higher = more binding, comparable within an allelic series)
- binding signal [14]: 9.1 upbm affinity estimate (log intensity, higher = more binding, comparable within an allelic series)
- binding signal [34]: 7.75 upbm affinity estimate (log intensity, higher = more binding, comparable within an allelic series)
- binding signal [15]: 9.05 upbm affinity estimate (log intensity, higher = more binding, comparable within an allelic series)
- binding signal [35]: 7.78 upbm affinity estimate (log intensity, higher = more binding, comparable within an allelic series)
- binding signal [36]: 9.34 upbm affinity estimate (log intensity, higher = more binding, comparable within an allelic series)
- binding signal [37]: 10.3 upbm affinity estimate (log intensity, higher = more binding, comparable within an allelic series)
- binding signal [16]: 8.5 upbm affinity estimate (log intensity, higher = more binding, comparable within an allelic series)
- binding signal [38]: 7.82 upbm affinity estimate (log intensity, higher = more binding, comparable within an allelic series)
- binding signal [39]: 7.36 upbm affinity estimate (log intensity, higher = more binding, comparable within an allelic series)

Reference: article PMC11006913
